Screening data as filed in PubChem.
Only some compounds are listed: those with a hit (about 1.2% of all), similar ones and a draw of the others.
DTT redox prof = compounds producing H2O2 with reducing agent – biochemical, NIH compound library profiling, artefact control for MLSCN library redox annotation, primary screen | DTT-dependent redox cycling H2O2, phenol red/HRP absorbance; 100% = 100 µM peroxide control, 0% = buffer | activation, % at 10 µM | 200,000 tested, 0.03% active;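 active = activation of at least 50% relative to the plate's high and low controls in the primary single-dose screen; inactive = activation below 50%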;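 note: compound incubated with DTT at 0.8 mM final as the reducing agent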
FAS TE block = inhibitors of human fatty acid synthase thioesterase domain | P49327 | recombinant FAS-TE, OMFH fluorogenic substrate, fluorescence endpoint | inhibition, % at 15 µM | 360,000 tested, 0.67% active | AID 602261;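 active = compounds whose normalised, plate-corrected inhibition of enzyme fluorescence in the single-dose primary screen is 50% or more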;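 note: 0% = DMSO with enzyme and 100% = substrate without enzyme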
UBC9 SUMO inh = SUMOylation inhibition; 290,000 tested, 0.36% active; HTRF SUMOylation assay, SAE1/SAE2 + UBC9, in vitro; P63279; inhibition, % at 35 µM; in the data active = inhibition above about 50%, passing the limit was not always enough
Furin inh = blocks human furin protease activity | AID 463115 | inhibition, % at 20 µM or 30 µM | P09958 | 220,000 tested, 0.061% active | purified furin, fluorogenic substrate cleavage; in the data active = inhibition above about 25%
Target sequence (P09958 108-714 limits assumed): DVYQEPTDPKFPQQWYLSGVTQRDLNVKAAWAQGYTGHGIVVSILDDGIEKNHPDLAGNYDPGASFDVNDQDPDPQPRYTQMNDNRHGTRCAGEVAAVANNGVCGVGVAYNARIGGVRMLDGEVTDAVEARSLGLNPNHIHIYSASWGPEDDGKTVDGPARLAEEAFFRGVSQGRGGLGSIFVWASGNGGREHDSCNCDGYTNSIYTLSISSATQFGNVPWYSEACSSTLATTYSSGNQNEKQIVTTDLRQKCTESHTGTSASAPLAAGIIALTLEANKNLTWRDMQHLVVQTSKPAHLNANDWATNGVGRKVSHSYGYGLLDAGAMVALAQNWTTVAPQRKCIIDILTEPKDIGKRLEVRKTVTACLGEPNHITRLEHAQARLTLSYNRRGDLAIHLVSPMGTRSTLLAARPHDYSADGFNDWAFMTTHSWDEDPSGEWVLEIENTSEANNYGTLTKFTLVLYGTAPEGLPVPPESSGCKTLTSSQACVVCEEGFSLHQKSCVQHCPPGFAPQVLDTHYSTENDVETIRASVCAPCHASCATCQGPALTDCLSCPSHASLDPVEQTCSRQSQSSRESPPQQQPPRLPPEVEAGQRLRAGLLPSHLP
PKD1 inh = PKD1 (human) kinase inhibition. Q15139. PKD1 kinase fluorescence polarization assay. inhibition, % (test concentration not listed). 200,000 tested, 0.056% active; in the data active = inhibition above about 50%
p97 inhibitor = inhibitors of human p97 ATPase; P55072; recombinant p97 ATPase, Kinase-Glo ATP luminescence, 3 h; inhibition, % at 8 µM; 220,000 tested, 0.42% active; AID 1481; in the data active = inhibition above about 15%;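 note: 0% = DMSO vehicle and 100% = wells lacking enzyme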
FAS-TE inh conf = confirmation of human fatty acid synthase thioesterase inhibitors | shares compounds with FAS TE block | recombinant FAS-TE, OMFH fluorogenic substrate, fluorescence | inhibition, % at 15 µM | 2,300 tested, 45% active | AID 624325;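 active = compounds inhibiting the enzyme by at least 50% at 15 µM in any one of the replicates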;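 note: 0% = enzyme with DMSO only and 100% = wells lacking enzyme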
Active calls of the source: *; . = not tested or not shown.

SMILES | DTT redox prof | FAS TE block | UBC9 SUMO inh | Furin inh | PKD1 inh | p97 inhibitor | FAS-TE inh conf
O=Cc1s/c(=N\S(=O)(=O)c2ccccc2)n(CCCCl)c1Cl | 0 | 76* | 23 | -4 | -1 | 4 | 83*
CN(C(=O)Nc1ccc(Cl)cc1Cl)[C@H]1c2cc(Br)ccc2OC[C@H]1CO | 0 | 50* | -17 | -16 | 6 | -2 | 50*
COCCOc1ccc(C(F)(F)F)cc1NC(=O)COC(=O)c1cc([N+](=O)[O-])ccc1N1CCOCC1 | . | 72* | 2 | . | . | . | 30*
CCCCCn1c(CN2CCN(c3cccc(Cl)c3)CC2)nc2c1c(=O)n(C)c(=O)n2C | 2 | 79* | -9 | -16 | -8 | 3 | 35*
O=C(c1ccco1)N1CCN(C(=S)Nc2cccc([N+](=O)[O-])c2)CC1 | -1 | 3 | 4 | -15 | -1 | 3 | .
COc1cc2c(cc1NC(=O)COC(=O)[C@@H](NS(=O)(=O)c1ccccc1)C(C)C)oc1ccccc12 | 0 | 67* | -8 | -8 | -8 | -2 | -5
N#Cc1cc(NC2CCCC2)c([N+](=O)[O-])cc1C#N | 0 | 54* | 1 | -11 | -11 | 5 | 22
O=C(CSc1nc2ccccc2n1S(=O)(=O)c1cccc([N+](=O)[O-])c1)NCCc1ccccc1 | 0 | 76* | 12 | -4 | -11 | -3 | 69*
CN(C(=O)c1cccc(NC(=O)Cc2ccc(NC(=O)C3CCN(S(=O)(=O)c4cccc([N+](=O)[O-])c4)CC3)cc2)c1)C1CC1 | . | 7 | . | . | . | . | .
COc1ccc([C@@H]2[C@@H]3C(=O)N(C(C)(C)C)C(=O)[C@@H]3[C@]3(CC(C)C)C(=O)N(c4ccc(C(F)(F)F)cc4)C(=O)N23)cc1 | . | 67* | -26 | . | . | . | 37
O=C(Nc1cc(Oc2ccc(Cl)cc2)cc([N+](=O)[O-])c1)c1ccco1 | -1 | 56* | -22 | -23 | -13 | 3 | 45
Cc1cccc(N2CCN(C(=O)c3ccc4c(c3)CCN4S(C)(=O)=O)CC2)c1C | . | 4 | -7 | . | . | . | .
CCn1cc(CN2CCC(C(=O)Nc3ccc(Oc4ccccc4F)cc3)CC2)cn1 | . | -3 | . | . | . | . | .
CCCCNC1=CC(=O)C(NCCCC)=CC1=O | . | -3 | . | . | . | . | .
COC(=O)N1C(=O)[C@@](CC(C)C)(c2ccccc2)N1C(=O)OC | . | . | -2 | . | . | . | .
COc1ccc(C(=O)N/C(=C\c2cn(S(=O)(=O)N(C)C)c3ccccc23)C(=O)NCCCn2ccnc2)cc1 | . | 54* | . | . | . | . | 38
Cc1ccc(-c2nc3ccc([N+](=O)[O-])cc3[nH]2)cc1 | -2 | 20 | 6 | -10 | 4 | 1 | .
NC(=O)NN=C1CCN2CCCc3cccc1c32 | . | -7 | . | . | . | . | .
N#Cc1c(NC(=O)CCN2C(=O)c3ccccc3C2=O)oc(-c2ccccc2)c1-c1ccccc1 | 0 | 0 | 4 | -7 | -8 | 1 | .
COc1ccccc1NC1=C(NC(C)=O)C(=O)c2ccccc2C1=O | -1 | 9 | -1 | -17 | -2 | -5 | .
N#Cc1c(-c2cccs2)nc(SCc2ccc(Cl)cc2)[nH]c1=O | -1 | 66* | . | -26 | -3 | -1 | 79*
NC(=O)NN=C1CCC(OCc2ccccc2)CC1CC(=O)O (configuration not stated) | . | -8 | . | . | . | . | .
O=S(=O)(c1ccccc1)c1nnn2c1nc(NC1CCN(Cc3ccccc3)CC1)c1cc(Cl)ccc12 | . | 80* | 14 | . | . | . | 6
CC(=O)C(N=Nc1ccccc1)(Sc1nnc(-c2ccccc2)n1-c1ccccc1)C(=O)Nc1ccccc1 (configuration not stated) | -4 | 79* | 15 | -2 | -6 | 2 | 17
Nc1c(C(=O)NCc2ccc(F)cc2)c2nc3ccccc3nc2n1CCCN1CCOCC1 | 0 | 26 | 45 | -23 | -2 | -3 | .
SMILES | DTT redox prof | FAS TE block | UBC9 SUMO inh | Furin inh | PKD1 inh | p97 inhibitor | FAS-TE inh conf
CCc1ccc(C(=O)COC(=O)c2cc([N+](=O)[O-])ccc2N2CCOCC2)cc1 | . | 80* | . | . | . | . | 80*
COc1cc(/C=C2/SC(=S)N(c3ccccc3)C2=O)ccc1Oc1nc(N2CCOCC2)nc(N2CCOCC2)n1 | 0 | 63* | -7 | -15 | -3 | -2 | -3
CC1CN(C(=O)c2cc(Br)c(Br)s2)CC(C)O1 (configuration not stated) | . | -6 | . | . | . | . | .
COc1ccc(CCNC(=O)c2cc(C)oc2C)cc1OC | . | -3 | -15 | . | . | . | .
O=C(N/C(=C/C=C\c1ccccc1)C(=O)N1CCOCC1)c1ccc(Br)cc1 | 0 | 65* | -18 | -19 | -7 | 1 | 61*
O=C(COC(=O)c1cc([N+](=O)[O-])ccc1Cl)NCCc1ccccc1 | . | 76* | . | . | . | . | 83*
O=C(Nc1cccc(S(=O)(=O)C(F)F)c1)c1ccc(S(=O)(=O)N2CCCCC2)cc1 | -1 | 26 | -18 | -11 | -5 | -4 | .
CC[C@@]12C(=O)N(c3cccc(Br)c3)C(=O)N1[C@H](c1ccc(Cl)cc1)[C@@H]1C(=O)N(C3CCCCC3)C(=O)[C@@H]12 | . | 87* | 3 | . | . | . | 19
O=C(CSc1nnc(-c2c[nH]c3ccccc23)o1)N1CCCCC1 | 2 | 2 | -7 | -27 | 3 | 2 | .
CC1(C(=O)NS(=O)(=O)c2ccc(Cl)s2)CCN1C(=O)CCc1ccccc1 (configuration not stated) | . | -3 | . | . | . | . | .
O=C(NCc1ccco1)C12CN(Cc3ccccc3)CC1C(c1cccc([N+](=O)[O-])c1)=NO2 (configuration not stated) | -10 | 54* | 5 | -10 | 0 | 3 | 47
CC(C)(C)OC(=O)NCCCC[C@H](NC(=O)c1[nH]cnc1C(=O)Nc1ccccc1)C(=O)OC(C)(C)C | . | 69* | -44 | -24 | . | . | 80*
COc1cc(/C=C(\C#N)c2nc3ccccc3s2)cc([N+](=O)[O-])c1O | 0 | 51* | 36 | -5 | 1 | 11 | 46*
CC(C)(C)OC(=O)NCCc1onc(-c2cccc([N+](=O)[O-])c2)c1C(=O)O | . | 81* | . | . | . | . | 87*
Cc1cc(Cl)ccc1OCC(=O)NNC(=O)c1cccnc1 | . | -4 | -1 | . | . | . | .
Cc1ccc(S(=O)(=O)N2CCN(c3ncnc4scc(-c5ccccc5)c34)CC2)cc1 | . | 52* | . | . | . | . | 15
